In the library only some 1.5% were active in any assay of this set; here they are far more common.
hDAT+cocaine: human DAT dopamine uptake with cocaine, either direction | 1.3% of 110,000 active | LLC-PK1 hDAT cells, [14C]-dopamine uptake with cocaine IC80; actives deviate in either direction | Q01959 | B-score at 10 µM;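 active = Z score or B-score, a plate-position-corrected score, falls beyond the plate's 99.7% confidence bounds, in either direction; inactive = both scores lie inside the 99.7% bounds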;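 also: scored against the spread of the other compound wells on the same plate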
Target sequence (Q01959 whole entry, looked up): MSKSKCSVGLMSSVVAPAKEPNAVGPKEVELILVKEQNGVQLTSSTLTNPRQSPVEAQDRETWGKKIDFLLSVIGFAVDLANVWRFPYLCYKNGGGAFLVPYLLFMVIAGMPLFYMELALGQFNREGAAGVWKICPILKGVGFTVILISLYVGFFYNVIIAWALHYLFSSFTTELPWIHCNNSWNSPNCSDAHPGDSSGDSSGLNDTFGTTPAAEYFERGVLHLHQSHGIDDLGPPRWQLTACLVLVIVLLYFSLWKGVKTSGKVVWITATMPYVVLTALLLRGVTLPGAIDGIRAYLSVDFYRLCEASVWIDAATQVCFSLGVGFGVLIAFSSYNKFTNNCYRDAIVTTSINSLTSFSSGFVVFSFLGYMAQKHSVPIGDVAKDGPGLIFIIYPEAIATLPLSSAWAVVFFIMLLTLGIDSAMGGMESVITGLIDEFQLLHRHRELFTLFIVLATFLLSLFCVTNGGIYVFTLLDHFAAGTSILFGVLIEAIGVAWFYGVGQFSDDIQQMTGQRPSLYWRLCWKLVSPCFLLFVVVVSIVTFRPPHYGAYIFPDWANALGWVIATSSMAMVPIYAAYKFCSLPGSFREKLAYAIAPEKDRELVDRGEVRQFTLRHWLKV
MRP reversal: MRP-mediated drug resistance reversal; H69AR cells + 2 uM doxorubicin, CellTiter-Glo, 72 h; differential viability (reversal), % at 10 µM; 0.04% of 85,000 active;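 active = viability drop by adding the cancer drug above about 55%, with treated viability meeting a 40% cutoff, limit read from the data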;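 also: viability without doxorubicin minus viability with 2 µM doxorubicin for each compound; larger differential means the compound sensitizes cells more to doxorubicin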
MRP-1 activ: activates MRP-1. H69AR cells + doxorubicin, viability rescue, CellTiter-Glo. viability increase, % at 10 µM. 0.61% of 140,000 active;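 active = viability gain under doxorubicin at or above a set limit, the compound median plus 3 SD, cut at about 4.7% in these data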;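 also: MRP-1 overexpressing cells given doxorubicin 25 µM after compound pretreatment; 18-22 h compound pretreatment then 72 h with doxorubicin before readout; 0% = doxorubicin-only wells and 100% = vehicle-treated cells without doxorubicin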
* marks the source's active call; other numbers are inactive results; x = no result given.

SMILES | hDAT+cocaine | MRP reversal | MRP-1 activ
C[C@H]1O[C@@H](O[C@H]2[C@@H](O)C[C@H](O[C@H]3[C@@H](O)C[C@H](O[C@H]4CC[C@@]5(C)[C@H](CC[C@@H]6[C@@H]5CC[C@]5(C)[C@@H](C7=CC(=O)OC7)CC[C@]65O)C4)O[C@@H]3C)O[C@@H]2C)C[C@H](O)[C@@H]1O | -7.19* | x | -3.6
C=C(C)[C@@]12OC3(c4ccccc4)O[C@@H]1C1[C@@H]4O[C@]4(CO)[C@@H](O)[C@]4(O)C(=O)C(C)=C[C@H]4[C@@]1(O3)[C@H](C)[C@H]2OC(=O)/C=C/C=C/c1ccccc1 (some centres not stated) | -6.26* | x | x
Cc1c(N=Nc2c(O)n(Cc3ccccc3)c(=O)[nH]c2=O)c(=O)n(-c2ccccc2)n1C | x | x | -1.6
C=C1[C@@H](OC(C)=O)[C@]23C[C@@H]1[C@@H](OC(C)=O)CC2[C@]12C4C[C@H]3[C@H]1N(CC)C[C@]4(C)CC[C@@H]2O (some centres not stated) | -0.252 | x | x
CS(=O)(=O)c1ccc(C2=C(c3ccccc3)C(=O)OC2)cc1 | -0.0988 | x | x
CC1CCCC(C)N1/N=C/c1c[nH]c2ccc(Br)cc12 (configuration not stated) | x | x | -6.3
c1ccc2cc3cc4ccccc4cc3cc2c1 | x | -6.2 | x
CN(CCCCC(=O)/C=N/O)Cc1ccccc1 (tested in a mixture with another compound) | 0.962 | 7.2 | -2.5
COC(=O)C1=C(c2cccc(OC)c2OC)C[C@@H]2CC[C@H]1N2C(=O)N1CCCCC1 | 1 | x | x
O=C(N/N=C1/CN2CCC1CC2)c1cc2ccccc2cc1O | -8.23* | -7.3 | -5.0
CC(Cc1ccccc1Sc1ccccc1O)N(C)C (configuration not stated) | 1.14 | x | -1.1
CC(C(=O)c1c[nH]c2ccccc12)N1CCSCC1 (configuration not stated) | 0.244 | 3.3 | -2.8
Cc1ccc(CN2C(=O)NC(=O)C3(Cc4c(nc5ccccn5c4=O)N4CCCCCC43)C2=O)cc1 (configuration not stated) | -1.46 | -34.6 | 8.8*
CC(C)(O)[C@H]1O[C@H]2CC[C@@]3(C)[C@@](O)(CC[C@H]4Cc5c([nH]c6ccccc56)[C@@]43C)C2=CC1=O | 0.953 | x | x
COC(=O)CSC1=NP(=S)(SCC(=O)OC)N2CCCC2=C1C#N (configuration not stated) | 0.442 | -12.1 | -2.2
CC(C)C/C(=N/O)c1c[nH]c2ccccc12 | 4.25* | 0.9 | -3.0
Cc1ccc(CN2CC3CC(C2)c2cccc(=O)n2C3)cc1 (configuration not stated) | 0.376 | -6.8 | -1.7
CC(=O)C1C2c3ccccc3O[C@@]1(C)N=c1s/c(=C/c3ccoc3)c(=O)n12 (some centres not stated) | x | x | -3.1
CC/C(=N\N1CCCCCC1)c1c(O)n(-c2ccccc2C)c(=O)[nH]c1=O | x | x | -4.6
O=C1NC(=O)C2(Cc3ccccc3N3CCCC32)C(=O)N1c1cccc(Cl)c1 (configuration not stated) | -0.551 | -2.5 | -3.0
CSC1=NP(=S)(SC)N2CCCC2=C1C#N (configuration not stated) | -1.59 | -9.9 | 28.8*
C[C@@H]1O[C@@H](O[C@H]2C[C@@H](O)[C@]3(CO)[C@H]4[C@H](O)C[C@]5(C)[C@@H](C6=CC(=O)OC6)CC[C@]5(O)[C@@H]4CC[C@]3(O)C2)[C@H](O)[C@H](O)[C@H]1O | -6.57* | x | -3.8
C[C@@]1(CO)[C@H](O)CC[C@@]2(C)[C@H]1CC[C@H]1C[C@@H]3C[C@@]12CC[C@]3(O)CO | -1.15 | x | -3.3
COC(=O)C1=C(c2ccccc2)C[C@@H]2CC[C@H]1N2C(=O)NCC1CC1 | -0.266 | x | x
O=[N+]([O-])c1ccc(N2CCCC2)cc1N/N=C1\CN2CCC1CC2 | x | x | -2.9
CC/C(=C\C=C\[C@@H]1C=C[C@@H]2CCC[C@H]2[C@@H]1C(=O)c1ccc[nH]1)[C@@H]1O[C@@H]([C@@H](C)C(=O)O)CC[C@@H]1C | -4.01* | 3.9 | -4.2
CC(C)(C)P(=O)(c1ccncc1)N1CCCC1 (configuration not stated) | 6.23* | -2.2 | -2.9
Cc1cccc(N/N=C(\C(N)=O)C2=NC(C)(C)Cc3ccccc32)c1 | x | x | -3.1
CC(C)(C)c1ccc(S(=O)(=O)N2CC3CC(C2)c2cccc(=O)n2C3)cc1 (configuration not stated) | 2.42* | -5.9 | -0.5
CC[C@@H]1C=CC=CC[C@H](C)[C@@H](O)[C@@H](C)C(=O)[C@H](C)[C@@H](O)[C@H](C)C(=O)[C@H](C)[C@@H](O)[C@H](C)C=CC(=O)O[C@H]2[C@@H](C)[C@@H](CC1)O[C@@]1(CC[C@@H](C)[C@@H](C[C@H](C)O)O1)[C@@H]2C | -0.0108 | x | x
